Results as given in PubChem BioAssay (NCATS).
Results filed as inconclusive are left out. Where a call stands in place of a potency, no number is given. The source made the active and inactive calls. Calls come from the whole dose curve; as a rule, active = well fitted inhibition curve with a large enough effect; inconclusive = small, poorly fitted or top-dose-only effect; inactive = flat fitted curve, though single readings scatter.

Target: Aldehyde dehydrogenase, mitochondrial (Homo sapiens) (UniProt P05091)
Test: qHTS for Inhibitors of the Aldehyde Dehydrogenase Family (ALDH2) Primary screen (AID 2061308); note: nearly all actives have a fitted effect of over 55% in size
Details: ALDH2 enzyme inhibition qHTS, 1536-well; series mostly up to 56 µM

SMILES	Potency
Cc1nc(CNc2ncnc3ccc(-c4ccoc4)cc23)cs1	inactive
Cc1ccsc1C1N=C(Nc2nc3ccccc3o2)NC2=C1C(=O)CCC2 (stereo unspecified)	inactive
O=C(N[C@H]1CCN(C(=O)c2cc(C(F)(F)F)cc(C(F)(F)F)c2)[C@H](Cc2ccc(Cl)cc2)C1)c1ccnc2ccccc12	inactive
CCCn1c(-c2ccc(F)cc2)nc2c(N(C)CCN(C)C)nc(C)nc21	inactive
COc1ccc(C2c3c(N)nc(CCCc4ccccc4)nc3Oc3ccc4ccccc4c32)cc1OC (stereo unspecified)	inactive
C=C(C(=O)OC)[C@@H]1CC=C2C=CC(=O)[C@H](C)[C@@]2(C)C1	inactive
CN(CCc1cnc[nH]1)c1ncnc2ccc(-c3ccc4c(c3)OCO4)cc12	inactive
Cc1cc(NC(=O)c2csc(NC(=O)Cc3ccc(Cl)c(Cl)c3)n2)no1	inactive
CCOC(=O)c1csc(NC(=O)c2ccncc2NS(=O)(=O)c2ccc(C)cc2)n1	inactive
COc1ccc(C2=Nn3c(nnc3-c3ccc(OC)c(OC)c3)SC2)cc1OC	inactive
CC1(C)CC2CC(C)(CN2S(=O)(=O)c2ccc(C(=O)Nc3ccc(Cl)cc3)cc2)C1 (stereo unspecified)	inactive
O=C(Nc1ccc(Cl)c(Cl)c1)Nc1nnc(-c2ccncc2)s1	inactive
CCOc1ccc(CCNC(=O)c2cc3sccc3n2Cc2ccc(Cl)c(F)c2)cc1OCC	inactive
CCCc1c(C(C)C)nc(C(C)C)c([C@@H](C)O)c1-c1ccc(F)cc1O	inactive
COc1cc(NC(=O)C(OC(=O)CNC(=O)c2ccccc2)c2ccccc2)cc(OC)c1 (stereo unspecified)	inactive
CC(C)c1ccccc1-c1ncc(F)c(NC2(c3ccc(-c4cccnc4)cc3)CC2)n1	inactive
